Our source for the composite z-score, z-score and composite Z-score values is PubChem BioAssay.

Activity calls are given as the source filed them.

Test [1] has as its system Human papillomavirus type 1a protein E7 (residues 44-93). Description: HPV1a E7 fragment binders on microarrays, primary screen, biochemical, small-molecule microarray, residues 44-93, 635 nm fluorescence (AID 1108).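 Also: E7 fragment applied at 1 µg/mL in TBST for 1 h at 4 C; score combines spot fluorescence with its signal to noise ratio.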 The note with it: small-molecule microarray binding, fluorescence 635 nm; higher = more signal.
A short description of test [2]: modulators of HCV replicon luciferase signal, primary screen, HCV replication inhibitor project, Huh7 cells, luciferase reporter (AID 1109).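 Also: huh7 hepatoma cells harbouring a luciferase neomycin HCV replicon reporter; luciferase luminescence as measure of HCV replicon replication; test concentration not given here.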 The note with it: 48 h, higher = more signal.
Test [3] has as its target Left-right determination factor 2 (Homo sapiens) (UniProt O00292). Kind of test: LEFTY2 binders on small-molecule microarrays, primary screen, biochemical, small-molecule microarray, 635 nm fluorescence scan (AID 1110). Conditions: LEFTY2 binding, higher = more signal.
The target of test [4] is Calmodulin-1 (Homo sapiens) (UniProt P0DP23). Kind of test: CALM1 binders on microarrays, EGTA buffer, profiling panel, biochemical, small-molecule microarray, Cy5-labelled CALM1 (AID 1111).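 Also: labelled calmodulin applied in Tris saline Tween buffer holding calcium plus EGTA and DTT.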 The note with it: Cy5-CALM1 binding fluorescence, higher = more signal.
Test [5] shares this target. Description: calcium-bound CALM1 binders on microarrays, profiling panel, artefact control for SMM control-protein annotation, biochemical, small-molecule microarray, Cy5-labelled CALM1, plus calcium (AID 1112).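 Also: score merges spot fluorescence with signal to noise from triplicate slides.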 Conditions: Cy5-CALM1 binding fluorescence, higher = more signal.
Test [6] can be described thus: small-molecule microarray binders of probe aWnt5a, primary screen, biochemical, biotinylated probe, 635/667 nm fluorescence (AID 1113).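 Also: score merges 667 nm fluorescence intensity with signal-to-noise per printed feature.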 The note with it: higher = more signal.
The nature of test [7]: small-molecule microarray binders of probe aShh, primary screen, biochemical, biotinylated probe, 635/667 nm fluorescence (AID 1114).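 Also: probe is biotin-labelled aShh protein from a stem cell growth factor screen; measures binding of labelled protein to compounds printed on the slide; score merges feature fluorescence at 667 nm with signal-to-noise.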 The note with it: higher = more signal.
Test [8] can be described thus: small-molecule microarray binders of probe aNog, primary screen, biochemical, biotinylated probe, 635/667 nm fluorescence (AID 1115).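 Also: probe is biotinylated aNog protein used at 0.15 µg/mL for 1 h at 4 C; z-score combines 667 nm fluorescence of each spot with its signal to noise.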 Conditions: higher = more signal.
The target of test [9] is Torsin-1A-interacting protein 1 (Homo sapiens) (UniProt Q5JTV8). Kind of test: LAP1 binders from COS7 cell lysate, primary screen, small-molecule microarray, 635/667 nm fluorescence (AID 1116). Conditions: COS7-hLAP1 lysate binding, 635 nm fluorescence, higher = more signal.
Test [10] concerns the target Alpha-bungarotoxin (Bungarus multicinctus) (UniProt P60615). Description: alpha-bungarotoxin binders on microarray, profiling panel, artefact control for SMM control protein annotation, biochemical, small-molecule microarray, Alexa647 label, 635/667 nm fluorescence (AID 1117). The note with it: alpha-BTX-A647 binding fluorescence, higher = more signal.
Test [11] addresses Albumin (Bos taurus) (UniProt P02769). Kind of test: bovine serum albumin binders on microarray, profiling panel, artefact control for SMM control protein annotation, biochemical, small-molecule microarray, Alexa647 label, 635/667 nm fluorescence (AID 1118).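 Also: score merges 667 nm emission intensity and signal-to-noise per printed compound spot.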 Conditions: BSA-A647 binding, fluorescence 635 nm, higher = more signal.
Test [12] in a line: small-molecule microarray binders of probe aXIP, primary screen, biochemical, NeuroSMM set, 635/667 nm fluorescence (AID 1119).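 Also: probe is the protein aXip251-270 applied at 1 µg/mL to compound-printed slides; binding of probe to printed compounds measured as 667 nm fluorescence plus signal to noise.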 Conditions: higher = more signal, called active from +8 up or from −8 down.
A short description of test [13]: small-molecule binders of probe aNOTCH3, primary screen, biochemical, small-molecule microarray, 635/667 nm fluorescence (AID 1120).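 Also: probe is a biotin-tagged antibody raised against NOTCH3 rather than NOTCH3 protein; score merges spot fluorescence near 667 nm with spot signal to noise.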 Conditions: higher = more signal.
The nature of test [14]: small-molecule binders of probe aNOTCH2, primary screen, biochemical, small-molecule microarray, 635/667 nm fluorescence (AID 1121).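 Also: score merges feature fluorescence read at 667 nm with its signal to noise.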 The note with it: higher = more signal.
For test [15], the target named is Carbonic anhydrase 2 (Homo sapiens) (UniProt P00918). Description: CAII small-molecule binders, profiling panel, biochemical, small-molecule microarray, Alexa647-labelled CAII (AID 1122). The note with it: CAII-A647 binding fluorescence, higher = more signal.
A short description of test [16]: COS7 lysate on small-molecule microarray, probe aHis, 635 nm (AID 1123).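 Also: z-score combines 667nm fluorescence intensity with signal-to-noise per printed compound spot.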 Conditions: COS7 cell lysate, fluorescence, higher = more signal.
Test [17] is described as follows: compound binding in COS7 lysate, probe aLAP1, primary screen, cell lysate, small-molecule microarray (AID 1124).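 Also: lysate comes from COS7 cells expressing LAP1 and is applied at 0.3 µg/mL; score merges spot fluorescence near 667 nm with signal-to-noise over triplicate slides.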 The note with it: probe aLAP1, fluorescence, higher = more signal.
The subject of test [18] is Sam68 (KHDRBS1). Description: Sam68 small-molecule binders, primary screen, biochemical, small-molecule microarray, 635 nm fluorescence (AID 1125).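 Also: score merges 667 nm channel intensity with signal to noise over triplicate slides.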 Conditions: small-molecule microarray binding, higher = more signal.
For test [19], the system named is Chordin-like protein 2 (CHRDL2). Kind of test: CHRDL2 small-molecule binders, primary screen, biochemical, small-molecule microarray, 635 nm fluorescence (AID 1126).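 Also: printed compound slides probed with Chrdl2 protein at 4 µg/mL for 1 h at 4 C; score merges 667 nm emission intensity with signal to noise over three replicate slides.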 Conditions: small-molecule microarray binding, fluorescence 635 nm; higher = more signal.
Test [20] deals with Concanavalin-A (Canavalia ensiformis) (UniProt P02866). Kind of test: ConA small-molecule binders, primary screen, artefact control for SMM control protein annotation, biochemical, small-molecule microarray, Alexa647 label, 635 nm (AID 1127).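 Also: z combines 667 nm emission intensity with signal-to-noise across three replicate slides.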 The note with it: ConA-A647 binding fluorescence, higher = more signal.
Concanavalin-A (Canavalia ensiformis), sequence (P02866 whole entry, looked up): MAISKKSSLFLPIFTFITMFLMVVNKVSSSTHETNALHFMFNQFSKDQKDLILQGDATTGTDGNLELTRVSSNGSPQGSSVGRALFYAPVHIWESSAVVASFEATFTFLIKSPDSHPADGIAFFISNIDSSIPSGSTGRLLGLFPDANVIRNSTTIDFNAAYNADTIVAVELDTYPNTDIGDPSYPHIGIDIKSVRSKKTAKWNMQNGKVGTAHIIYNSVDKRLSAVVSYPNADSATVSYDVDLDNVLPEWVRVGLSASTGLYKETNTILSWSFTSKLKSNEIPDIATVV

Left-right determination factor 2 (Homo sapiens), sequence (O00292 whole entry, looked up): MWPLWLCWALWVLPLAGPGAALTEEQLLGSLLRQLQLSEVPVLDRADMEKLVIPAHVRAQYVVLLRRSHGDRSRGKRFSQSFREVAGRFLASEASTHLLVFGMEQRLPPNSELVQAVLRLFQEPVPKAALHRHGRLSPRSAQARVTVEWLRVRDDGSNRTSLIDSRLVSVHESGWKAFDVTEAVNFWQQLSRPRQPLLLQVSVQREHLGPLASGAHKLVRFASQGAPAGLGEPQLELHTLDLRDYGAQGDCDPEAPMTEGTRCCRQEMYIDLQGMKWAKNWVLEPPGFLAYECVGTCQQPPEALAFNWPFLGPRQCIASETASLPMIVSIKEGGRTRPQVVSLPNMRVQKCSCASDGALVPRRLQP
Albumin (Bos taurus), sequence (P02769 whole entry, looked up): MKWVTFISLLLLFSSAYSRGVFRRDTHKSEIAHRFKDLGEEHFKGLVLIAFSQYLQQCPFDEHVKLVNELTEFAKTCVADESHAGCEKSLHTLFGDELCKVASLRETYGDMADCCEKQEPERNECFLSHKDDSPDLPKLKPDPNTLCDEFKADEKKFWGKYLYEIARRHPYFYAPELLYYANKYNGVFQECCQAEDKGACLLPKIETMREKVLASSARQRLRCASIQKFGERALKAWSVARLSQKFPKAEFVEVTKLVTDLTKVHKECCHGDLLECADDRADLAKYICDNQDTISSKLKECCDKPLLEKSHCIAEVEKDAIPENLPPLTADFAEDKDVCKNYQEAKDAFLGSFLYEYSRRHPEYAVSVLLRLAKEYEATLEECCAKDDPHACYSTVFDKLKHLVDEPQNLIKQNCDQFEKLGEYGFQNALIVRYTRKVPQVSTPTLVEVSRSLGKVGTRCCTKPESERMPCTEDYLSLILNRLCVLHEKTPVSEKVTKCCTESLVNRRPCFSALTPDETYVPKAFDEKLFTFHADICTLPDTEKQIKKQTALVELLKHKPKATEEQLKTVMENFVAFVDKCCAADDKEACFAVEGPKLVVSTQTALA
Alpha-bungarotoxin (Bungarus multicinctus), sequence (P60615 whole entry, looked up): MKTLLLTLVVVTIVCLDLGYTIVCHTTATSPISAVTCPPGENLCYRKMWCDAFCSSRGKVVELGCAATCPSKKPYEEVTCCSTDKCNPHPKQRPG
Torsin-1A-interacting protein 1 (Homo sapiens), sequence (Q5JTV8 whole entry, looked up): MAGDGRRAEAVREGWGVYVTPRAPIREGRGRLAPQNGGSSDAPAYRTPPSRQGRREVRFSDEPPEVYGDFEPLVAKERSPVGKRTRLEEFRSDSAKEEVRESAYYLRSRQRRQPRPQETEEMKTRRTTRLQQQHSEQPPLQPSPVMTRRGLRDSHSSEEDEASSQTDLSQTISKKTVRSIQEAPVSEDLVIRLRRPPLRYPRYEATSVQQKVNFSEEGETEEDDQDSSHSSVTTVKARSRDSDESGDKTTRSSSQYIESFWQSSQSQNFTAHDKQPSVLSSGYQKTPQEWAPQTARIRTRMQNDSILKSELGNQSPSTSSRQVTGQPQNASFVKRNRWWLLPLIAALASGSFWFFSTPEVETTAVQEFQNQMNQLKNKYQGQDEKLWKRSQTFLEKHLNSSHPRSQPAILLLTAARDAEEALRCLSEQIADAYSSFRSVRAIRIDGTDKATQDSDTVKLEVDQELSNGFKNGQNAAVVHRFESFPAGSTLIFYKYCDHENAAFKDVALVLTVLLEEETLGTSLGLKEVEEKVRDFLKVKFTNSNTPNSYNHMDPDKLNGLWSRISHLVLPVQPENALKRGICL

As to `COC(=O)C(CC#Cc1ccc2c(c1)[C@]1(C(=O)N2)[C@H](C(=O)N2CCc3cc(OC)c(OC)cc3C2)[C@H]2C(=O)O[C@H](c3ccccc3)[C@H](c3ccccc3)N2[C@@H]1c1ccc(OCCO)cc1)C(=O)OC`, the composite z-score in [1] is 1.41; in test [3], 0.633; in [4], 1.07; in [5], 0.16; in test [6] it was -0.0236; in test [7] it was -0.159. The composite z-score was -0.198 in [8]; 0.254 in [9]; 1.08 in test [10]; 0.438 in [11]; 0.239 in test [13]; -0.0664 in test [14]. The composite z-score in [15] was 0.413; in test [16], 2.17; in test [17], 0.969; in test [18], 1.31; in [19], 0.506; in [20], 0.942. In addition, the z-score in [2] was -1.21. Also, the composite Z-score in [12] was -0.715 (inactive).
Regarding `COc1ccc(C(=O)Nc2ccc3c(c2)[C@]2(O[C@@H](CCO)[C@H]([Si](C)(C)c4ccc(OC)cc4)[C@H]2C)C(=O)N3Cc2ccccc2)cc1`, the composite z-score in test [1] is 0.958; in test [3] it was 0.793; in [4] it was 0.475; in test [5], 0.57; in test [6], -0.13; in test [7], 0.0062. In addition, the composite z-score is -0.295 in [8]; 0.422 in test [9]; 0.375 in [10]; -0.58 in test [11]; -0.242 in test [13]; -0.135 in test [14]. The composite z-score is 0.0277 in test [15]; -0.0175 in test [16]; -0.352 in [17]; 1.01 in test [18]; 0.845 in [19]; 0.908 in test [20]. Besides, the z-score in [2] is -5.23. The composite Z-score in test [12] is 0.131 (inactive).
Take `COC(=O)c1ccc(OC)c(/C=C\CC(CCc2ccccc2)OC(C)=O)c1` (stereo not given): the composite z-score in [1] was -0.498; in test [3], -0.274; in test [4], -0.42; in test [5], -0.134; in [6], -0.152; in test [7], -0.214. Also, the composite z-score in test [8] is -0.192; in [9], -0.343; in test [10] it was 0.516; in test [11], 0.804; in test [13], -0.272; in test [14], -0.196. The composite z-score in [15] is 0.557; in [16] it was -0.14; in test [17], 0.275; in test [18], -0.0896; in [19] it was 0.204; in [20], 0.0426. Moreover, the z-score in test [2] was -1.1. The composite Z-score in [12] was -0.376 (inactive).
On to `C#CCNS(=O)(=O)N(C)C`, for which the composite z-score is 0.638 in test [1]; 0.713 in test [3]; -0.157 in test [4]; -0.687 in [5]; -0.096 in test [6]; 0.0463 in test [7]. The composite z-score in test [8] was -0.168; in test [9], 0.0976; in test [10] it was 0.601; in [11] it was 0.225; in [13], -0.124; in [14], -0.14. In addition, the composite z-score was -0.107 in [15]; 0.214 in test [16]; -0.113 in [17]; 0.815 in test [18]; 0.497 in test [19]; 0.0968 in test [20]. Moreover, in test [2], the z-score is 0.119. Besides, in test [12], the composite Z-score was 0.0498 (inactive).
For the molecule `CC(C)C[C@@H]1NC(=O)[C@@H]2C[C@H](C(=O)NCCCC[N+](C)(C)C)[C@H](c3cccc(OCCO)c3)N2C1=O`, the composite z-score is -0.832 in [1]; 1.01 in test [3]; -0.863 in [4]; 0.348 in test [5]; -0.0236 in test [6]; 0.151 in test [7]. Also, the composite z-score is -0.198 in [8]; 1.05 in test [9]; 0.324 in [10]; -1.59 in [11]; 0.116 in [13]; -0.0999 in test [14]. For the same molecule, the composite z-score in test [15] was found to be 0.479; in test [16], 0.432; in test [17] it was 0.255; in test [18], 0.82; in test [19], 1.44; in [20], 0.496. In test [2], the z-score was -0.604. For the same molecule, in [12], the composite Z-score is 0.0578 (inactive).
On to `[N-]=[N+]=NCc1ccccc1C[C@]1(C(=O)NCCN2CCOCC2)COC(c2ccc(OCCCO)cc2)=N1`, for which the composite z-score was 1.44 in test [1]; -0.389 in test [3]; 0.74 in test [4]; -0.096 in [5]; 0.0479 in [6]; -0.0119 in [7]. The composite z-score in test [8] is -0.509; in test [9], 0.555; in test [10], -0.0034; in test [11], 0.854; in test [13], 0.116; in test [14], -0.106. For the same molecule, the composite z-score in test [15] was 0.353; in test [16], 2.31; in test [17], 1.47; in test [18], 1.29; in test [19] it was -0.519; in [20], 0.0927. In addition, in test [2], the z-score is -1.79. Besides, the composite Z-score in test [12] was 0.689 (inactive).
